Data taken from PubChem BioAssay (NCATS).
Values joined by “and” are separate entries in the source; they are usually repeats but may differ in a detail not shown here. Equal values may be shown once. Inconclusive results are not listed. Active and inactive are the calls of the source. The call rests on the fitted dose curve; in most records, active means well fitted curve in the direction sought with a large enough effect; inconclusive means small, poorly fitted or top-dose-only effect, or another doubt; inactive means no such curve, though single readings can be large; an effect the other way counts as inactive or inconclusive.

experiment: qHTS for Inhibitors of Ubiquitin-specific Protease USP2a Using CHOP2 as the Reporter: K633 Counterscreen (AID 652168); conditions: No-enzyme DiUb K48 IQF substrate fluorescence interference, kinetic; series mostly up to 57.5 µM; activity change, negative = inhibition: at the top concentration; further: % of control where 0% means no effect
In short: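 Cell-free interference counterscreen without USP2a: compounds pinned into enzyme-free buffer (20 mM Tris pH 8, 2 mM beta-mercaptoethanol, 0.05% Chaps), then DiUb K48-4IQF substrate added (100 nM stock); fluorescence read kinetically, Ex 525/Em 598.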

Structure (SMILES) | activity change, negative = inhibition | outcome
Cc1ccc(-c2cc(C(=O)Nc3ccc(-c4nn[nH]n4)cc3)c3ccccc3n2)cc1C | 25% (inactive) | –
Cc1ccc(S(=O)(=O)Nc2cc(F)c(F)cc2C(=O)Nc2nc(-c3ccccc3)cs2)cc1 | -2.93% (inactive) | –
Cc1ccc(S(=O)(=O)Nc2ccccc2C(=O)Nc2nc(-c3ccccc3)c(Br)s2)cc1 | -10.5% (inactive) | –
Cc1ccc(S(=O)(=O)Nc2cc(C)ccc2C(=O)Nc2nc(-c3ccccc3)cs2)cc1 | -13% (inactive) | –
Cc1ccc(S(=O)(=O)Nc2cnccc2C(=O)Nc2nc(C3CCC3)cs2)cc1 | -18.8% (inactive) | –
Cc1ccc(S(=O)(=O)Nc2ccccc2C(=O)Nc2nccs2)cc1 | -9.98% (inactive) | –
Cc1ccc(S(=O)(=O)Nc2cnccc2C(=O)Nc2ccncc2)cc1 | -1.38% (inactive) | –
Cc1ccc(S(=O)(=O)Nc2cnccc2C(=O)Nc2ccc(-c3nc4ccccc4[nH]3)cc2)cc1 | -3.14% (inactive) | –
COc1ccc(NS(=O)(=O)c2ccc(C)cc2)c(C(=O)Nc2nc(-c3ccccc3)cs2)c1 | -14.9% (inactive) | –
Cc1ccc(S(=O)(=O)Nc2cnccc2C(=O)Nc2nc(-c3ccc(Cl)c(Cl)c3)cs2)cc1 | -19.1% (inactive) | –
O=C(Nc1ccc(S(=O)(=O)Nc2nccs2)cc1)c1ccncc1 | 0.79% (inactive) | –
O=C(Nc1ccc([S+](=O)([O-])Nc2nccs2)cc1)C1CCNCC1 | -4.89% (inactive) | –
Cc1ccc(-c2cc(C(=O)Nc3ccc(-c4noc(=O)[nH]4)cc3)c3ccccc3n2)cc1C | 3.14% (inactive) | –
O=c1[nH]c(CN2CCOCC2)nc2sc3c(c12)CCCC3 | 1.52% (inactive) | –
CC1(C)CC(C(=O)Nc2ccc([S+](=O)([O-])Nc3nccs3)cc2)C1 | -6.23% (inactive) | –
Cc1ccc(S(=O)(=O)Nc2ccncc2C(=O)Nc2nc(-c3ccccc3)cs2)cc1 | 13.9% (inactive) | –
Cc1ccc(S(=O)(=O)Nc2cc(Br)ccc2C(=O)Nc2nc(-c3ccccc3)cs2)cc1 | -8.04% (inactive) | –
Cc1noc(C)c1S(=O)(=O)Nc1cnccc1C(=O)Nc1nc(-c2ccccc2)cs1 | -7.08% (inactive) | –
Cc1ccc(-c2cc(C(=O)NCC[S+](=O)([O-])O)c3ccccc3n2)cc1C | 4.38% (inactive) | –
COc1cc(NS(=O)(=O)c2ccc(C)cc2)c(C(=O)Nc2nc(-c3ccccc3)cs2)cc1OC | -2.64% (inactive) | –
Cc1ccc(S(=O)(=O)Nc2ccc(Cl)cc2C(=O)Nc2nc(-c3ccccc3)cs2)cc1 | – | inactive
CCCCC(=O)N1CCC(C(=O)Nc2ccc([S+](=O)([O-])Nc3nccs3)cc2)CC1 | -4.09% (inactive) | –

experiment: qHTS for Inhibitors of Ubiquitin-specific Protease USP2a Using CHOP2 as the Reporter: Cytotox Assay (AID 652170); conditions: HCT116 viability, CellTiter-Glo luminescence, 72 h; series mostly up to 46.1 µM; activity change, negative = cytotoxicity: at the top concentration; further: nearly all actives have a fitted effect of over 70% in size; further: potency means the concentration at half of the fitted maximal effect;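 on activity change, negative = cytotoxicity: plate controls were DMSO-treated cells for no effect and wells without cells for full effect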
In short: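 HCT116 human colon cancer cells, 600 per well in DMEM with 10% FBS, exposed to compounds for 72 hr at 37 deg C. ATP measured by CellTiter-Glo luminescence, normalized to DMSO cells and no-cell background.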

Structure (SMILES) | activity change, negative = cytotoxicity | Potency
Cc1ccc(-c2cc(C(=O)Nc3ccc(-c4nn[nH]n4)cc3)c3ccccc3n2)cc1C | 23.3% (inactive) | –
Cc1ccc(S(=O)(=O)Nc2cc(F)c(F)cc2C(=O)Nc2nc(-c3ccccc3)cs2)cc1 | – | 2.96 µM (active)
Cc1ccc(S(=O)(=O)Nc2ccccc2C(=O)Nc2nc(-c3ccccc3)c(Br)s2)cc1 | – | 5.9 µM (active)
COc1ccc(OC)c(C(=O)Nc2nc(-c3ccccc3)cs2)c1 | 2.09% (inactive) | –
Cc1ccc(S(=O)(=O)Nc2cccnc2C(=O)Nc2nc(-c3ccccc3)cs2)cc1 | – | 14.8 µM (active)
Cc1ccc(S(=O)(=O)Nc2cc(C)ccc2C(=O)Nc2nc(-c3ccccc3)cs2)cc1 | – | 14.8 µM (active)
Cc1ccc(S(=O)(=O)Nc2cnccc2C(=O)Nc2ccncc2)cc1 | 10.2% (inactive) | –
Cc1ccc(S(=O)(=O)Nc2cnccc2C(=O)Nc2ccc(-c3nc4ccccc4[nH]3)cc2)cc1 | 14.4% (inactive) | –
COc1ccccc1NC(=O)c1cc(-c2ccc(C)c(C)c2)nc2ccccc12 | -5.2% (inactive) | –
Cc1ccc(-c2cc(C(=O)Nc3cccc4ccccc34)c3ccccc3n2)cc1C | -23.2% (inactive) | –
Cc1ccc(-c2cc(C(=O)Nc3ccccc3Cl)c3ccccc3n2)cc1C | 0.661% (inactive) | –
O=C(Nc1ccc(S(=O)(=O)Nc2nccs2)cc1)c1ccncc1 | -4.38% (inactive) | –
Cc1ccc(S(=O)(=O)Nc2ccccc2C(=O)Nc2ccc(-c3ccccc3)nn2)cc1 | -14.1% (inactive) | –
O=C(Nc1ccc([S+](=O)([O-])Nc2nccs2)cc1)C1CCNCC1 | 10.5% (inactive) | –
O=c1[nH]c(CN2CCOCC2)nc2sc3c(c12)CCCC3 | 14.9% (inactive) | –
CC1(C)CC(C(=O)Nc2ccc([S+](=O)([O-])Nc3nccs3)cc2)C1 | 1.42% (inactive) | –

Structure (SMILES) | activity change, negative = cytotoxicity | Potency
CCC1CCC(C(=O)Nc2ccc(S(=O)(=O)Nc3nccs3)cc2)CC1 (centres undefined) | -7.29% (inactive) | –
Cc1ccc(-c2cc(C(=O)Nc3ncco3)c3ccccc3n2)cc1C | – | 1.32 µM (active)
Cc1noc(C)c1S(=O)(=O)Nc1cnccc1C(=O)Nc1nc(-c2ccccc2)cs1 | 2.82% (inactive) | –
Cc1ccc(-c2cc(C(=O)NCC[S+](=O)([O-])O)c3ccccc3n2)cc1C | -7.03% (inactive) | –
COc1cc(NS(=O)(=O)c2ccc(C)cc2)c(C(=O)Nc2nc(-c3ccccc3)cs2)cc1OC | 1.75% (inactive) | –
O=C(Nc1nc(-c2ccccc2)cs1)c1ccccc1 | -20% (inactive) | –
O=C(Nc1nc(-c2ccccc2)cs1)c1ccccc1-n1cnnn1 | 22.9% (inactive) | –
Cc1ccc(S(=O)(=O)Nc2ccc(Cl)cc2C(=O)Nc2nc(-c3ccccc3)cs2)cc1 | – | 4.18 µM (active) and 5.9 µM (active)
CCCCC(=O)N1CCC(C(=O)Nc2ccc([S+](=O)([O-])Nc3nccs3)cc2)CC1 | 15.9% (inactive) | –
Cc1ccc(S(=O)(=O)Nc2cccc(C(=O)Nc3nc(-c4ccccc4)cs3)c2Cl)cc1 | – | 11.8 µM (active)
Cc1ccc(-c2cc(C(=O)Nc3ccc(S(=O)(=O)NCc4nccs4)cc3)c3ccccc3n2)cc1C | -0.363% (inactive) | –
COc1ccc(C(=O)Nc2nc(-c3ccccc3)cs2)cc1NS(=O)(=O)c1ccc(C)cc1 | -19.1% (inactive) | –
Cc1ccc(-c2cc(C(=O)Nc3nc4ccccc4s3)c3ccccc3n2)cc1C | -3.13% (inactive) | –
Cc1ccc(S(=O)(=O)Nc2ccccc2C(=O)Nc2cccc(-c3ccccc3)c2)cc1 | – | 16.6 µM (active)
O=C(Cc1ccc2ccccc2c1)Nc1ccc(S(=O)(=O)Nc2nccs2)cc1 | -3.86% (inactive) | –
Cc1ccc(-c2cc(C(=O)N(C)c3ccccc3)c3ccccc3n2)cc1C | -2.35% (inactive) | –
